In the library only some 11% were active in any assay of this set; here they are far more common.
PNC assembly inh: perinucleolar compartment assembly inhibition; hit rate 3.1% among 140,000; activity change (PNC), negative = inhibition, % at 10 µM; PC3M PTB-GFP, PNC prevalence imaging, 16 h; active compounds read low;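 active means readout at or below -70, meaning at least 70% loss of cells showing the perinucleolar compartment, a nuclear body marking cancer cells; inconclusive means readout between -30 and a set limit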;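 further: plate controls were DMSO wells for no effect and camptothecin positive control wells for full effect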
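Compounds are pinned in duplicate onto adhered PC3M cells stably expressing GFP-tagged PTB and incubated 16 h at 37 C. Cells are then fixed, nuclei stained with Hoechst, and PNC-positive cells counted.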
ALDH1A1 inh: blocks purified human ALDH1A1 activity; P00352; Purified ALDH1A1, NADH fluorescence, propionaldehyde substrate; Potency, µM (doses to about 75.3 µM), for inactives: at the highest dose activity, negative = inhibition, actives largely listed as inhibitors; hit rate 7.3% among 220,000; AID 1030;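 further: potency means the concentration at half of the fitted maximal effect; plate controls were no enzyme wells and a reference inhibitor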
HPGD block: inhibitors of human 15-hydroxyprostaglandin dehydrogenase (HPGD); AID 894; P15428; hit rate 4.3% among 150,000; Potency, µM, without a hit: at the top dose activity change, negative = inhibition, actives largely listed as inhibitors; purified HPGD, NADH fluorescence kinetic, PGE2 substrate; further: potency means the concentration at half of the fitted maximal effect
Target sequence (P15428 whole entry, looked up): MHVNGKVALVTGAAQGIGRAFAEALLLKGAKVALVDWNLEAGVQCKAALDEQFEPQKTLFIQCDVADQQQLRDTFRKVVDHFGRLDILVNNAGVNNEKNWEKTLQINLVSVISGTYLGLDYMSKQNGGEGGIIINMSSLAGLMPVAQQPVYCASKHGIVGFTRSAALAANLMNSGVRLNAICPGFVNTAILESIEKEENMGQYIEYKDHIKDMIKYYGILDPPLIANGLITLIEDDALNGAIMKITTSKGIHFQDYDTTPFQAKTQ
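20 nM HPGD preincubated 15 min at room temperature with compound in 50 mM Tris-HCl pH 8, 0.01% Tween 20. Started with 1 mM NAD+ and 30 uM prostaglandin E2; NADH fluorescence (360/450 nm) read 5 times over 30-s intervals, last minus first.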
* hit, by the source's call; ! = a repeat was not active; [ ] = remark or other dose. Unless noted, the call rests on the fitted dose curve; in most records, active means well fitted inhibition curve with a large enough effect (not every such curve was filed as active); inconclusive means small, poorly fitted or top-dose-only effect, or another doubt; inactive means no such curve, though single readings can be large or run the other way. Unless noted, on the % scale 0 is the no-effect control and ±100 the full control effect.

Screening CCN(CC)c1ccc(C=C2C(=O)N(C)C(=S)N(C)C2=O)o1 returned PNC assembly inh 33, ALDH1A1 inh -14% and HPGD block -13%.
NCC(N)C(=O)c1ccccc1 (centres undefined) was read as ALDH1A1 inh inconclusive and HPGD block -17%.
`O=C(Nc1cccc(F)c1)N1CC2(CCNCC2)C1` gave ALDH1A1 inh -9% and HPGD block -9%.
Cc1cccc(CN2CCN(CC(=O)N3CCC4(CC3)OCCO4)C2=O)c1 was read as PNC assembly inh -7, ALDH1A1 inh 8% and HPGD block -6%.
Screening Cc1ccc(N2C(=O)NC(=O)/C(=C/c3cnc(-c4ccccc4)nc3)C2=O)cc1C returned PNC assembly inh 18, ALDH1A1 inh inconclusive and HPGD block 20µM*.
Screening O=C(OC1CCN(CCCl)CC1)C(c1ccccc1)c1ccccc1 returned ALDH1A1 inh 8.9µM* and HPGD block -11%.
CO[C@@H]([CH2][Hg])CN1C(=O)c2ccccc2S1(=O)=O.Cn1c(=O)c2nc[nH]c2n(C)c1=O was read as ALDH1A1 inh 3.2µM* and HPGD block 1.4µM*.
`Cc1ccccc1C(=O)NNC(=S)NC(=O)COc1ccccc1` gave PNC assembly inh 51, ALDH1A1 inh 7.1µM* and HPGD block 25µM*.
For O=C(O)[C@H]1C2c3ccccc3C(c3ccccc32)[C@@H]1C(=O)NCC1CC1 the results were ALDH1A1 inh 10%[13.5 µM] and HPGD block -6%.
Screening CC[C@H](C)[C@H](NC(=O)[C@H](CCCN=C(N)N)NC(=O)[C@H](CCCN=C(N)N)NC(=O)[C@H](CC(C)C)NC(=O)[C@H](Cc1ccccc1)NC(=O)CNC(=O)CNC(=O)[C@@H](N)Cc1ccc(O)cc1)C(=O)O returned ALDH1A1 inh 5%.
Screening CC(=O)Nc1cc(C(=O)N2CCC3(CC2)OCCO3)ccc1Sc1ccc(F)cc1 returned ALDH1A1 inh 3µM*.
For O=C1CC[C@@]2(O)[C@H]3Cc4ccc(O)c5c4[C@@]2(CCN3CC2CC2)[C@@H]1O5 the results were ALDH1A1 inh 8% and HPGD block -4%.
`COc1ccc2c3c([nH]c2c1)C(C)=NCC3` gave PNC assembly inh 38, ALDH1A1 inh inconclusive and HPGD block inconclusive.
For COc1ccc(/C=C/C(=O)N2CC3C[C@@H](C2)Cn2c3cccc2=O)cc1OC the results were ALDH1A1 inh -9% and HPGD block inconclusive.
`CN1C(=O)COc2c(C(=O)N[C@@H]3CN4CCC3CC4)cc(Cl)cc21` gave ALDH1A1 inh 8% and HPGD block 1%.
`O=C(Nc1ccccc1)c1cc([N+](=O)[O-])ccc1N1CCNCC1` gave ALDH1A1 inh 4%.
`O=c1[nH]c(SCc2ccccc2Cl)nc2c1CCCC2` gave PNC assembly inh -24, ALDH1A1 inh -13% and HPGD block 2µM*.
Screening O=C(O)C(F)(F)S(=O)(=O)O returned PNC assembly inh -14, ALDH1A1 inh inconclusive and HPGD block -11%.
Screening Oc1c(Cl)c(Cl)c(Cl)c(Cl)c1Cl returned ALDH1A1 inh 18µM*!.
Screening Cc1cc(C)cc(N2C(=O)NC(=O)/C(=C\c3cccn3-c3ccccc3)C2=O)c1 returned PNC assembly inh inconclusive, ALDH1A1 inh -8% and HPGD block 7.1µM*.
Screening CN1C(=O)/C(=C\N2CCc3ccccc32)C(=O)NC1=S returned PNC assembly inh 47, ALDH1A1 inh inconclusive and HPGD block -13%.
`O=C1NC(=O)N(c2ccc3c(c2)OCO3)C(=O)/C1=C\c1ccc(-c2ccccc2C(=O)O)o1` gave ALDH1A1 inh -14%.
For COc1ccc(CC2C(=O)N(C)C(=O)N(C)C2=O)c(OC)c1 the results were PNC assembly inh 4, ALDH1A1 inh -16% and HPGD block -4%.
Cc1[nH]c2ccccc2c1CN(C)C was read as ALDH1A1 inh -3% and HPGD block -4%.
For COc1ccc(CN2C(=O)NC(=O)/C(=C\c3cc(OC)c(OC)c(OC)c3)C2=O)cc1 the results were ALDH1A1 inh 17%.
Screening O=C1NC(=O)C(=Cc2cc([N+](=O)[O-])ccc2N2CCCCC2)C(=O)N1 returned ALDH1A1 inh -8%.
O=c1[nH]c(O)c(C=Nc2ccccc2[N+](=O)[O-])c(=O)[nH]1 was read as ALDH1A1 inh 8%.
Screening COC(=O)N1CCC2(CCCN(C)C2)CC1 returned ALDH1A1 inh 0% and HPGD block -4%.
`CCOC(=O)C1CCN(/C=C2/C(=O)NC(=S)N(c3ccccc3F)C2=O)CC1` gave ALDH1A1 inh 5%.
Cc1oc2ccc(OC(=O)N3CCOCC3)cc2c1C(=O)OC(C)C was read as PNC assembly inh 2, ALDH1A1 inh 4µM* and HPGD block -9%.
For CCN(CC)c1ccc(CC2C(=O)N(C)C(=O)N(C)C2=O)cc1 the results were PNC assembly inh inconclusive, ALDH1A1 inh 4.5µM* and HPGD block -13%.
For COc1cccc(N2CCN(Cc3cccc(Cl)c3)CC2)c1 the results were PNC assembly inh 15, ALDH1A1 inh -5% and HPGD block -13%.
`CN1C(=O)C(=Cc2ccc(N3CCCCCC3)cc2)C(=O)N(C)C1=O` gave ALDH1A1 inh 0.11µM*.
`CC(C)=CCCC1(C)C=Cc2c(O)c3c(c(CC=C(C)C)c2O1)OC12C(=CC4CC1C(C)(C)OC2(C/C=C(/C)C(=O)O)C4=O)C3=O` (centres undefined) gave ALDH1A1 inh -6% and HPGD block inconclusive.
COc1ccc(C(=O)O[C@H]2CC[C@@]3(C)C4CCC5[C@]6(O)C[C@H](O)[C@@]7(O)C(CN8C[C@@H](C)CC[C@H]8[C@@]7(C)O)[C@]6(O)C[C@@]53O[C@@]42O)cc1OC (some centres undefined) was read as ALDH1A1 inh 0%.
Screening C=CCN1C(=O)NC(=O)/C(=C\c2ccc(-c3ccccc3[N+](=O)[O-])o2)C1=O returned ALDH1A1 inh 22µM*.
For CCOc1ccc(N)cc1 the results were ALDH1A1 inh 5% and HPGD block -1%.
`CCNC(C)(C)[C@@H](SS)c1ccc(Br)cc1` gave ALDH1A1 inh inconclusive and HPGD block 3.2µM*.
For Oc1ccc(/C=N/NP(=S)(c2ccccc2)c2ccccc2)cc1O the results were PNC assembly inh 8, ALDH1A1 inh 6% and HPGD block -12%.
For CCOc1cc(/C=C2/C(=O)NC(=O)N(c3ccc(CC)cc3)C2=O)ccc1OC(=O)c1cccs1 the results were PNC assembly inh 44, ALDH1A1 inh inconclusive and HPGD block inconclusive.
`CC(=O)OC1CC2C(C)(C)C(O)C=C[C@@]2(C)C2CC[C@]3(C)C(=CC(=O)OC3c3ccoc3)[C@]12C` (some centres undefined) gave ALDH1A1 inh inconclusive and HPGD block -11%.
O=C1CN=C(c2cccs2)c2c(sc3c2CCCC3)N1 was read as PNC assembly inh -27, ALDH1A1 inh inconclusive and HPGD block inconclusive.
Screening COc1cccc(N2CCN(Cc3ccc(Cl)cc3)CC2)c1 returned PNC assembly inh 8, ALDH1A1 inh 10µM* and HPGD block -14%.
`CCCc1cc2c(n1CCO)C(C)C1CN(C(=O)c3ccccc3)C(C)(C(=O)OC)C21` (centres undefined) gave ALDH1A1 inh 6% and HPGD block -13%.
O=C1N[C@@]2(CN3CCC2CC3)C(=O)N1CN(Cc1ccccc1)c1ccccc1 was read as ALDH1A1 inh 15%[13.5 µM] and HPGD block -12%.

Assay outcomes deposited in PubChem BioAssay by National Center for Advancing Translational Sciences (NCATS).
